Compounds with a hit are over-represented: about 22% of the library has one in this group of screens.
Pf growth 96h – P. falciparum growth inhibition at 96 hours. P. falciparum luciferase reporter growth, 96 h. Potency, µM (series often up to 28.7 µM), for the others: at the top dose activity change, negative = inhibition, hits mostly inhibitors. AID 504834. actives 6.9% (n = 320,000); further: potency means the concentration at half of the fitted maximal effect; on the % scale 0 is the no-effect control and ±100 the full control effect
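Cell-based qHTS: luciferase-tagged P. falciparum in erythrocytes (2% hematocrit, 0.05% parasitemia final) incubated with compounds for 96 hours, 37 C, 5% CO2; luciferase detection reagent then added and luminescence measured.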
LmPK inhibitor – LmPK (Leishmania mexicana) enzyme inhibition; Potency, µM (top dose mostly 57.5 µM), for the others: at the top dose activity change, negative = inhibition, hits mostly inhibitors; Q27686; actives 0.37% (n = 290,000); purified LmPK, Kinase-Glo ATP luminescence, 1 h; further: potency means the concentration at half of the fitted maximal effect; on the % scale 0 is the no-effect control and ±100 the full control effect
Target sequence (Q27686 whole entry, looked up): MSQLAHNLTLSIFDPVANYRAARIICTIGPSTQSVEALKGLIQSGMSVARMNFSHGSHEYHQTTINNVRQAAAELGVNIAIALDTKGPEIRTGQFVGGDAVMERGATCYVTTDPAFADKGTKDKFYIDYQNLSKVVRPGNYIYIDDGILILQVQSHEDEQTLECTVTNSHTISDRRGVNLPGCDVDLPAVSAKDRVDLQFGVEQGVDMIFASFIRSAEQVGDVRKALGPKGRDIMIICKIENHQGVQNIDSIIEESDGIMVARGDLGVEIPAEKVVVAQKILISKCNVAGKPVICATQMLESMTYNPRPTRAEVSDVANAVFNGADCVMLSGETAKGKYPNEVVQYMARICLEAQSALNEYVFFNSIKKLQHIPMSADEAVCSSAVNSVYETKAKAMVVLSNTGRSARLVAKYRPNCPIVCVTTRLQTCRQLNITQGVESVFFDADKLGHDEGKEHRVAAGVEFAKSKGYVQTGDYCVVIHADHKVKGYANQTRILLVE
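Screened at intermediate enzyme activity to detect both inhibitors and activators: LmPK at 0.1 nM, with a 0.5 nM enzyme column as activation reference. PEP 0.5 mM, ADP 0.1 mM; ATP detected by luminescence after 1 h.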
Pf growth 48h – inhibits P. falciparum growth in the first generation, 48 h; P. falciparum luciferase growth in erythrocytes, 48 h; Potency, µM (series often up to 28.7 µM), for the others: at the highest dose activity change, negative = inhibition, hits mostly inhibitors; actives 5.9% (n = 310,000); AID 504832; further: potency means the concentration at half of the fitted maximal effect; on the % scale 0 is the no-effect control and ±100 the full control effect
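Erythrocytes infected with P. falciparum carrying an integrated firefly luciferase reporter (2% hematocrit, 0.1% parasitemia final) were exposed to compounds in RPMI 1640 with 0.5% Albumax at 37 C, 5% CO2. Growth inhibition was scored as reduced luminescence.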
Shiga inhibitor – blocks Shiga toxin action in Vero cells; Vero cells, Shiga toxin protein synthesis inhibition reporter; inhibition, % at 38.7 µM; actives 9.2% (n = 290,000); in the data active means inhibition mostly above about 28%, no sharp cut-off; inactive means mostly below about 43%; further: 0% is about no effect
Cycloheximide cs – counter-screen hit for Shiga toxin inhibitors, cycloheximide; cell reporter, cycloheximide protein synthesis inhibition counterscreen; max response, %; actives 12% (n = 300,000); AID 2314; in the data active means max response mostly above about 13%, no sharp cut-off; inactive means mostly below about 14%; further: read at 38.3 µM for the half of the compounds with a filed dose; 0% is about no effect
Numbers without * were called inactive; ? = inconclusive; · = no result shown; + = active, no number; ! = not active in a repeat. Unless noted, the call rests on the fitted dose curve; in most records, active means well fitted inhibition curve with a large enough effect; inconclusive means small, poorly fitted or top-dose-only effect, or another doubt; inactive means no such curve, though single readings can be large or run the other way.

SMILES | Pf growth 96h | LmPK inhibitor | Pf growth 48h | Shiga inhibitor | Cycloheximide cs
O=C(COc1ccc(F)cc1Br)Nc1ccccc1N1CCOCC1 | ? | · | 10.4µM* | · | ·
Cc1cc(C)c(C)c(S(=O)(=O)NCc2ccc(C(=O)N3CCCC3)cc2)c1C | ? | 0% | 6.6µM* | -7 | 0
O=C(CNC(=O)c1ccncc1)N/N=C/c1ccccc1[N+](=O)[O-] | 19% | 12% | -1% | 58* | 23*
CN1CCN(c2ccc(Nc3c4ccccc4nc4ccccc34)cc2)CC1 | · | · | · | -14 | -13
Fc1ccccc1/C=N/n1cc(-c2ccccc2)[nH]c1=S | ? | ? | ? | 63.6* | 18.0*
CN1CCCN(S(=O)(=O)c2ccc(Cl)c(Cl)c2)CC1 | 20% | 3% | -10% | 8 | 1
Cc1ccc(CNS(=O)(=O)c2c(C)[nH]c(C)c2C(=O)N2CCCCC2)cc1 | 27% | 2% | -6% | 18 | -3
COc1cc(/C=N/NC(=O)CCC(=O)NC2CCCCC2)ccc1C | 25% | -5% | 4% | 12 | 3
O=C(c1ccccc1S(=O)(=O)NCc1ccccc1)N1CCCC1 | 15µM* | 5% | · | 49 | 11
CCOC(=O)CNC(=O)N1CCC(CCOc2ccccc2)(C(=O)OCC)CC1 | 8.3µM* | 3% | 6% | · | -1
CCCn1nc2cc(C(=O)NCC34CC5CC(CC(C5)C3)C4)ccc2c1OCC | ? | -3% | 12µM* | 10 | 3
O=C(N/N=C/c1cccnc1)c1ccc(CN2c3cccc4cccc(c34)S2(=O)=O)cc1 | ? | 2% | 14% | -12 | -2
COc1cccc(/C=N/NC(=O)c2ccc(CN3c4cccc5cccc(c45)S3(=O)=O)cc2)c1 | 10µM* | 3% | -16% | 25 | -2
CC(C)(C)c1ccc(S(=O)(=O)N2CCN(C(=O)C3CCC3)CC2)cc1 | ? | 1% | ? | 6 | 1
O=C(N/N=C/c1cccnc1)c1ccc(NC(=O)c2ccc(Cl)cc2)cc1 | 20% | 5% | ? | -5 | -3
CN(Cc1ccccc1)c1nc(-c2cccc([N+](=O)[O-])c2)nc2ccccc12 | 0% | -2% | ? | -7 | -3
Cn1nccc1C(=O)N/N=C/c1cccnc1 | -10% | -9% | 11% | 59* | 33*
Nc1nc(SCn2nnc3ccccc3c2=O)n[nH]1 | 18% | 1% | 9% | 16 | 7
CCOC(=O)N1CCN(S(=O)(=O)N2CCCC(C(=O)NCCCN3CC(C)CC(C)C3)C2)CC1 (centres undefined) | -17% | 6% | 6% | -8 | -4
CN1CCN(c2ccc(Nc3ccnc4cc(Cl)ccc34)cc2)CC1 | ? | 0% | 0.026µM* | 72 | 2
C/C(=N\Nc1cc(C(F)(F)F)ccc1Cl)c1ccccc1O | -39% | 1% | ? | 13 | 4
COc1ccc(C(=O)N/N=C/c2cccnc2)cc1 | 13% | -1% | · | 54* | 29*
O=C(Nc1ccccc1-c1nc2ccccc2[nH]1)c1sc2ccccc2c1Cl | 3% | -1% | 20% | 10 | -3
O=C(COc1cccnc1[N+](=O)[O-])Nc1ccc(Cl)c(S(=O)(=O)N2CCOCC2)c1 | ? | 3% | ? | -10 | -1
Cc1cc(C)c(C)c(S(=O)(=O)NCC(=O)N2CCCC2)c1C | 19% | 5% | -13% | -5 | -2
SMILES | Pf growth 96h | LmPK inhibitor | Pf growth 48h | Shiga inhibitor | Cycloheximide cs
Cc1cc(C)n(Cc2cccc(C(=O)N/N=C/c3cccnc3)c2)n1 | 1% | -5% | 9% | -4 | 10.0*
Cn1nccc1C(=O)N/N=C/c1ccccc1[N+](=O)[O-] | 105% | ? | 156% | 80* | 32*
O=C(CNC(=O)c1ccncc1)N/N=C/c1cccc([N+](=O)[O-])c1 | ? | -4% | 10% | -18 | 3
COCCn1nc2cc(C(=O)NCC34CC5CC(CC(C5)C3)C4)ccc2c1OC | -3% | 5% | ? | 21 | 2
COc1ccc(NC(=O)CSCc2cc(=O)n3cc(C)sc3n2)cc1 | 41% | -9% | 11% | -2 | 10
Cc1ccc(SCC(c2ccccc2)N2CCN(CCc3ccccc3)CCC2=O)cc1 (centres undefined) | · | · | · | 35.2* | 48.1*
O=C(O)CN1CCc2ccccc2C1 | 32% | 8% | 41% | 2 | -2
Cc1ccc(NC(=O)CCNCc2ccco2)cc1S(=O)(=O)N(C)C | 20% | 1% | 14% | 5 | 1
COc1ccc(CNC(=O)C2CC(C)=CCC2C(=O)O)cc1 (centres undefined) | -6% | 4% | -2% | 3 | 0
CCC(=O)Nc1ccc(C(=O)N/N=C/c2ccccc2[N+](=O)[O-])cc1 | 126% | 1% | 12% | 12 | 6
O=C(c1cc(C(=O)NCc2ccc(Cl)cc2)c(=O)n(Cc2ccc(Cl)cc2)c1)c1cc(F)ccc1O | 1.5µM* | 3% | 2.9µM* | -4 | -1
CC(=O)Nc1ccc(C(=O)N/N=C/c2cccnc2)cc1 | 3.7µM* | -3% | 0% | -7 | -2
CCCCCOc1ccc(/C(C)=N/NC2=NCCN2)cc1 | 12µM* | 4% | 7.4µM* | 1 | -3
Cc1ccc(C)c(S(=O)(=O)NCc2ccc(C(=O)N3CCCCCC3)cc2)c1 | 7.4µM* | 2% | ? | 1 | 2
CCCN1CCC(CCOc2ccccc2)(C(=O)OCC)CC1 | ? | -1% | 3% | -4 | -2
NCCCC[C@@H]1NC(=O)c2cc([N+](=O)[O-])cc(I)c2SC[C@@H](C(N)=O)NC(=O)[C@H](Cc2ccc(O)cc2)NC1=O | -22% | -2% | -7% | -2 | -5
COc1ccc(C2=NN(CC(=O)Nc3ccccc3C)C(=O)CC2)cc1 | ? | -5% | 4.1µM* | 12 | 12*
CCn1c(CN2CCOCC2)nnc1SCC(=O)Nc1cccc(C)c1 | ? | -7% | -6% | -2 | 1
CCOC(=O)C1(S(=O)(=O)c2ccccc2)CCN(Cc2ccc(Cl)cc2)CC1 | 7.4µM* | -3% | ? | -10 | -4
Cc1ccc(C)c(S(=O)(=O)NCc2ccc(C(=O)N3CCN(c4ccccc4)CC3)cc2)c1 | -31% | -14% | -13% | -29 | -1
CCOC(=O)C1(CCOc2ccccc2)CCN(Cc2ccc(O)cc2)CC1 | 0% | -4% | 13µM* | · | -2
Cc1cc(C)c(C)c(S(=O)(=O)NCc2ccc(C(=O)N3CCCCC3)cc2)c1C | 0.41µM* | 0% | 1µM* | 39 | 22*
Nc1ccc(O)c2c(=O)cc(-c3ccccc3Cl)oc12 | -34% | -5% | 2% | 61* | 45*!
C/C(=N\Nc1ccc(F)cc1F)c1ccccc1O | 15% | -5% | 26% | 79* | 28*
CCOc1cccc(=O)c2c(C)n(C)c(C)c12 | ? | 6% | ? | -15 | -1
CCOC(=O)C1(CCOc2ccccc2)CCN(Cc2ccc(O)c(OCC)c2)CC1 | -24% | 11% | 15µM* | -47 | -4
O=c1cc(-c2ccccc2Cl)oc2cc(O)cc(O)c12 | 59% | 1% | 105% | 94* | 46*

Source: PubChem BioAssay
